Measured values as given in PubChem BioAssay.
Calls of active or inactive are those of the source.

Assays:
[1] = target: Albumin (Bos taurus) (UniProt P02769); experiment: bovine serum albumin binders on microarray, profiling panel, artefact control for SMM control protein annotation, biochemical, small-molecule microarray, Alexa647 label, 635/667 nm fluorescence (AID 1118); settings: BSA-A647 binding, fluorescence 635 nm, higher = more signal;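 also: score merges 667 nm emission intensity and signal-to-noise per printed compound spot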
Chain of Albumin (Bos taurus) (P02769 whole entry, looked up): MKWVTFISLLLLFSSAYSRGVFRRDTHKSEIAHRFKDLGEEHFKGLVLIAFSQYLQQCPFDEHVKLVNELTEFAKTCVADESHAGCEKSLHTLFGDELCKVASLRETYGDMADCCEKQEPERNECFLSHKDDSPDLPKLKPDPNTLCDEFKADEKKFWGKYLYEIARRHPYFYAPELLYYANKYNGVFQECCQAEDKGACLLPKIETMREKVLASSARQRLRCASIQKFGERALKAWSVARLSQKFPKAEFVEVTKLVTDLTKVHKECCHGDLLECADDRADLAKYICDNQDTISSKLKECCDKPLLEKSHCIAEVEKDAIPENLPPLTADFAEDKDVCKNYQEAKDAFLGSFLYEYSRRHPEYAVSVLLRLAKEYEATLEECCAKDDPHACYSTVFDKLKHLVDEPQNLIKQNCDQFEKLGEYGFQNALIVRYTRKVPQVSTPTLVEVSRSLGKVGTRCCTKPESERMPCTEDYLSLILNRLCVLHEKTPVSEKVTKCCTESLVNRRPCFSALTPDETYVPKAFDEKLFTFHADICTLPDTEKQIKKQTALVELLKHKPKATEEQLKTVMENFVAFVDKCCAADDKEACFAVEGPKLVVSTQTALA

[2] = small-molecule microarray binders of probe aXIP, primary screen, biochemical, NeuroSMM set, 635/667 nm fluorescence (AID 1119); settings: higher = more signal, called active from +8 up or from −8 down;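 also: probe is the protein aXip251-270 applied at 1 µg/mL to compound-printed slides; binding of probe to printed compounds measured as 667 nm fluorescence plus signal to noise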
[3] = small-molecule binders of probe aNOTCH3, primary screen, biochemical, small-molecule microarray, 635/667 nm fluorescence (AID 1120); settings: higher = more signal;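 also: probe is a biotin-tagged antibody raised against NOTCH3 rather than NOTCH3 protein; score merges spot fluorescence near 667 nm with spot signal to noise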
[4] = small-molecule binders of probe aNOTCH2, primary screen, biochemical, small-molecule microarray, 635/667 nm fluorescence (AID 1121); settings: higher = more signal;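 also: score merges feature fluorescence read at 667 nm with its signal to noise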
[5] = target: Carbonic anhydrase 2 (Homo sapiens) (UniProt P00918); experiment: CAII small-molecule binders, profiling panel, biochemical, small-molecule microarray, Alexa647-labelled CAII (AID 1122); settings: CAII-A647 binding fluorescence, higher = more signal
[6] = COS7 lysate on small-molecule microarray, probe aHis, 635 nm (AID 1123); settings: COS7 cell lysate, fluorescence, higher = more signal;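 also: z-score combines 667nm fluorescence intensity with signal-to-noise per printed compound spot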
[7] = compound binding in COS7 lysate, probe aLAP1, primary screen, cell lysate, small-molecule microarray (AID 1124); settings: probe aLAP1, fluorescence, higher = more signal;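 also: lysate comes from COS7 cells expressing LAP1 and is applied at 0.3 µg/mL; score merges spot fluorescence near 667 nm with signal-to-noise over triplicate slides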
[8] = test system: Sam68 (KHDRBS1); experiment: Sam68 small-molecule binders, primary screen, biochemical, small-molecule microarray, 635 nm fluorescence (AID 1125); settings: small-molecule microarray binding, higher = more signal;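 also: score merges 667 nm channel intensity with signal to noise over triplicate slides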
[9] = test system: Chordin-like protein 2 (CHRDL2); experiment: CHRDL2 small-molecule binders, primary screen, biochemical, small-molecule microarray, 635 nm fluorescence (AID 1126); settings: small-molecule microarray binding, fluorescence 635 nm; higher = more signal;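 also: printed compound slides probed with Chrdl2 protein at 4 µg/mL for 1 h at 4 C; score merges 667 nm emission intensity with signal to noise over three replicate slides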
[10] = target: Concanavalin-A (Canavalia ensiformis) (UniProt P02866); experiment: ConA small-molecule binders, primary screen, artefact control for SMM control protein annotation, biochemical, small-molecule microarray, Alexa647 label, 635 nm (AID 1127); settings: ConA-A647 binding fluorescence, higher = more signal;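 also: z combines 667 nm emission intensity with signal-to-noise across three replicate slides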
Chain of Concanavalin-A (Canavalia ensiformis) (P02866 whole entry, looked up): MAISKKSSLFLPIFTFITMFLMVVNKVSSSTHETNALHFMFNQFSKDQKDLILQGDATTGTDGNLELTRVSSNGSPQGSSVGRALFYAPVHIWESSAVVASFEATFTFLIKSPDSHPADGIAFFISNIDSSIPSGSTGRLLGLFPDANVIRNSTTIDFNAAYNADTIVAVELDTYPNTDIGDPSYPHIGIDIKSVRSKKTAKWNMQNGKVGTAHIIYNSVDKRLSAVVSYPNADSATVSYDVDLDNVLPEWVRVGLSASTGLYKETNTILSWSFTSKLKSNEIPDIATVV

Compound | composite z-score [1] | composite Z-score [2] | composite z-score [3] | composite z-score [4] | composite z-score [5] | composite z-score [6] | composite z-score [7] | composite z-score [8] | composite z-score [9] | composite z-score [10]
CN1C(=O)C2C=CC(C(O)C=Cc3ccc([N+](=O)[O-])cc3)N(N3CCCCC3)C2C1=O (stereo not given) | 0.933 | 0.693 (inactive) | 1.03 | 0.713 | 0.766 | 2.1 | 1.52 | 1.31 | 0.57 | 1.2
COCCn1c(C(=O)N(C)C)cc2c1C[C@H]1CN(C(=O)c3ccccc3)[C@@](Cc3ccc(F)cc3)(C(=O)OC)[C@@H]21 | 0.985 | 0.916 (inactive) | 0.073 | 0.197 | 0.859 | 2.02 | -0.0593 | 0.459 | 0.194 | 0.787
O=c1cccc(-c2ccc3ccccc3c2)o1 | -1.67 | 0.19 (inactive) | -0.0766 | -0.115 | -0.263 | -0.332 | -0.341 | -0.591 | 0.387 | -0.544
CCCCC(=O)N(Cc1ccccc1F)[C@@H]1CC(C(=O)NCCO)=C[C@H](Oc2c(I)cc(CO)cc2OC)[C@H]1O | -0.823 | -0.685 (inactive) | 0.201 | -0.0128 | 0.521 | 1.54 | 0.44 | 1.3 | 1.5 | 1.19
COCCOC(=O)N1C(=O)[C@@]2(c3cc(C#Cc4ccc(OC)cc4)ccc31)[C@H](c1ccc(OCCO)cc1)N1[C@H](c3ccccc3)[C@H](c3ccccc3)OC(=O)[C@H]1[C@@H]2C(=O)N1CCc2cc(OC)c(OC)cc2C1 | -0.536 | 0.343 (inactive) | 0.0194 | -0.0907 | 0.228 | 0.875 | 0.556 | 1.17 | 0.599 | 0.843
Cc1ccc(N2C(=O)c3ccccc3[C@](C)(C(=O)NCCN3CCOCC3)[C@@H]2c2ccc(CO)cc2)nc1 | -0.657 | -0.559 (inactive) | -0.279 | -0.14 | 0.494 | -0.0207 | 0.0322 | -1.39 | -0.494 | -0.828
O=C(N1CCCCC1)[C@]1(CCS(=O)(=O)c2ccccc2)N=C(c2ccc(OCCCO)cc2)O[C@@H]1c1ccccc1 | 0.431 | 1.77 (inactive) | 0.381 | 0.0161 | 0.639 | 2.08 | 0.165 | 1.27 | -0.457 | 1.18
C=C(C(=O)CC[C@@H](OC(=O)c1cccnc1)c1ccc(CO)o1)C(C)C | 0.0207 | 0.278 (inactive) | 0.101 | -0.0698 | 0.614 | 0.583 | 0.697 | 1.24 | 0.584 | 0.383
COc1ccccc1CN1C(=O)c2ccccc2[C@](Cc2ccccc2I)(C(=O)NC2CC2)[C@@H]1c1ccc(CO)cc1 | 0.0506 | 0.0161 (inactive) | -0.0208 | -0.0878 | 0.548 | 2.11 | 0.524 | 1.32 | 0.245 | 1.14
[N-]=[N+]=Nc1ccccc1[C@@H]1OC(c2ccc(OCCCO)cc2)=N[C@]1(CCS(=O)(=O)c1ccccc1)C(=O)N1CCCCC1 | 1.03 | -0.0281 (inactive) | 0.144 | 0.139 | 0.625 | 1.93 | 0.686 | 1.29 | -0.74 | 1.2
CC(C)C[C@@H]1NC(=O)[C@@H]2C[C@H](C(=O)NCCCCN(C)C)[C@H](c3ccc(O)cc3)N2C1=O | -0.0836 | 0.0699 (inactive) | -0.236 | -0.124 | 0.335 | 0.732 | 0.148 | 0.225 | -0.631 | -0.0663
COc1ccc(C#Cc2ccc3c(c2)[C@]2(C(=O)N3)[C@H](c3ccc(OCCO)cc3)N3[C@H](c4ccccc4)[C@H](c4ccccc4)OC(=O)[C@H]3[C@@H]2C(=O)Nc2nc3ccccc3s2)cc1 | 0.562 | -0.0127 (inactive) | 0.217 | -0.0267 | 0.645 | 2.22 | 0.534 | 1.29 | 0.57 | 1.13
Cc1cc(C)c(C(O)C2C=CC3C(=O)NC(=O)C3N2Nc2ccccn2)c(C)c1 (stereo not given) | 0.63 | -0.0521 (inactive) | 0.148 | 0.139 | 0.422 | 1.09 | 0.751 | 0.785 | -0.907 | 0.049
CCCCN1CC=CC23O[C@@H]4C=CCCOC(=O)C4[C@H]2C(=O)N(CCCO)[C@@H]3C1=O (stereo not given in full) | -1.13 | -0.941 (inactive) | -0.189 | -0.155 | 0.488 | -0.673 | -0.469 | -0.905 | -0.304 | -1.59
C=C(COC)C(=O)CC[C@H](OC(=O)c1cccnc1)c1ccccc1OCCO | 0.233 | 0.708 (inactive) | 0.217 | -0.0846 | 0.286 | 0.765 | 0.591 | 1.32 | 0.906 | 0.475
CC(C)[Si]1(C(C)C)O[C@@H](c2ccccc2)c2cc(-c3ccc(-c4ccc(Cl)c(Cl)c4)o3)nc(CCc3ccccc3)c21 | -1.24 | 0.0953 (inactive) | -0.226 | -0.148 | 0.287 | 0.143 | 0.312 | -0.141 | -1.59 | -1.04
C=CCC(OC(C)=O)[C@@H]1[C@@H](N(Cc2ccc(-c3ccccc3)cc2)C(=O)c2ccc(C)cc2)c2cc(OCCCO)ccc2N1C(=O)Cc1ccc(OC)cc1 (stereo not given in full) | -0.0547 | 0.39 (inactive) | -0.0208 | -0.0131 | -0.249 | 0.0567 | 0.179 | -0.248 | -0.0845 | 0.733
COC(=O)C(CC#Cc1ccc2c(c1)[C@]1(C(=O)N2)[C@H](C(=O)N2CCCCCCC2)[C@H]2C(=O)O[C@H](c3ccccc3)[C@H](c3ccccc3)N2[C@@H]1c1ccccc1OCCO)C(=O)OC | 0.678 | 10.6 (active) | 2.26 | 1.16 | 1.08 | 5.41 | 1.58 | 1.32 | 1.68 | 0.916
Cc1ccc(F)cc1S(=O)(=O)N[C@@H]1CCN(Cc2ccc(C(F)(F)F)cc2)C1 | -0.973 | 0.512 (inactive) | -0.159 | -0.173 | -0.171 | 0.0774 | 0.242 | 0.144 | 0.509 | -0.628
CCOC(=O)C[C@H]1[C@H](OC(=O)c2cc3ccccc3oc2=O)[C@@H](NC(=O)c2ccc3ccccc3c2)c2cc(OCCCO)ccc2N1C(=O)c1ccccc1 | 0.342 | 0.465 (inactive) | 0.0745 | -0.123 | 0.571 | 0.224 | 0.334 | 1.29 | 0.234 | 0.275
COc1ccccc1CN1C(=O)c2ccccc2[C@](Cc2ccccc2I)(C(=O)NCc2ccccc2)[C@@H]1c1ccc(CO)cc1 | 0.717 | 0.265 (inactive) | -0.0682 | -0.0211 | 0.345 | 1.77 | 0.729 | 0.505 | -0.748 | -0.0126
C=C(C(=O)CC[C@@H](OC(C)=O)c1ccc(OCCO)cc1)C(C)C | 0.773 | 0.154 (inactive) | -0.122 | -0.0908 | 0.76 | 1.57 | -0.773 | 0.135 | 0.0246 | 0.187
CC(C)OC(=O)C1=CCC(c2cccc(Cl)c2)O1 (stereo not given) | 0.569 | 0.403 (inactive) | -0.36 | -0.169 | 0.848 | 2.72 | -0.157 | 0.649 | -1.72 | 0.417
Cc1ccc(N2C(=O)c3ccccc3[C@@H](C(=O)NC(C)C)[C@@H]2c2ccc(CO)cc2)nc1 | -0.106 | -0.0969 (inactive) | -0.272 | -0.152 | 0.743 | 0.971 | 0.618 | -0.721 | -0.0432 | -0.0441
C=CC[C@@]1(C(N)=O)N=C(c2ccc(OCCCO)cc2)O[C@@H]1c1ccccc1N=[N+]=[N-] | 0.225 | -0.56 (inactive) | 0.116 | 0.468 | 0.555 | 1.64 | 1.82 | 0.934 | 1.16 | 0.126
CO[C@H]1O[C@H](CO)[C@@H](OC(=O)Nc2ccccc2-c2ccccc2)[C@H](OC(=O)Nc2ccccc2-c2ccccc2)[C@H]1OC(=O)Nc1ccccc1-c1ccccc1 | 0.784 | 0.341 (inactive) | 0.275 | -0.0759 | 0.503 | 1.96 | -0.32 | 1.3 | 0.0309 | 1.15
Cc1ccc(S[C@]2(C(=O)NCc3ccccc3)CC(=O)N(Cc3cc(C(F)(F)F)cc(C(F)(F)F)c3)[C@@H]2c2ccc(CO)cc2)cc1 | 0.737 | 0.3 (inactive) | -0.128 | -0.208 | 0.433 | 1.03 | 1.28 | -1.01 | -0.568 | -0.856
C=CCN1C(=O)[C@@]2(O[C@@H](CCO)[C@H]([Si](C)(C)c3ccc(OC)cc3)[C@H]2C)c2cc(NC(C)=O)ccc21 | -0.0164 | 0.347 (inactive) | 0.307 | -0.044 | 0.366 | 2.57 | 0.423 | 1.33 | 0.835 | 0.915
